The results in this text go back to PubChem BioAssay.

The subject of test [1] is Wnt5a (protein binding on small-molecule microarray). The experiment in a line: Wnt5a binders on small-molecule microarray, primary screen, biophysical, 635/667 nm fluorescence (AID 1142).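 Note: fluorescence read at 667 nm with signal to noise per printed feature.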 To be noted: 635 nm fluorescence, higher = more signal.
Test [2] is described as follows: cell viability in Huh7 cells, primary screen, cytotoxicity control for HCV replication inhibitor project, CellTiter-Glo luminescence, basal, 48 h (AID 1143).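 Note: Huh7 hepatoma cells carrying a hepatitis C replication reporter with no stimulus; test concentration not given here.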 The note with it: Huh7 HCV replicon, higher = more signal, called active from +8 up or from −8 down. (Cellular ATP, detected with luciferase, serves as a proxy for viable cell number.)
Test [3] can be described thus: P. aeruginosa biofilm formation inhibitors, primary screen, PAO1 strain, BacTiter-Glo luminescence, LB-PBS (AID 1144). The note with it: 12 h, higher = more signal.
A short description of test [4]: CREB reporter modulators without forskolin, primary screen, cell-based, PC12, CRE-LacZ reporter, unstimulated (AID 1145). To be noted: no forskolin, luminescence, 4.5 h, higher = more signal, called active from +8 up or from −8 down.
The nature of test [5]: CREB reporter modulators under forskolin, primary screen, cell-based, PC12, CRE-LacZ reporter, forskolin-stimulated (AID 1146).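 Note: PC12 cells with 6xCRE LacZ reporter stimulated by forskolin 10 µM; beta-galactosidase reporter signal reflecting CREB driven transcription.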 The note with it: luminescence, 4.5 h, higher = more signal, called active from +8 up or from −8 down.
The target of test [6] is Streptavidin (Streptomyces avidinii) (UniProt P22629). Kind of test: streptavidin binders on small-molecule microarray, primary screen, artefact control for SMM compound annotation, biophysical, 635/667 nm fluorescence (AID 1147).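 Note: signal reflects streptavidin binding to arrayed compounds as a control protein.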 The note with it: streptavidin binding, higher = more signal.
Test [7] in a line: small-molecule binders of probe aInhba, primary screen, biochemical, small-molecule microarray, 635/667 nm fluorescence (AID 1148).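 Note: score merges 667nm spot fluorescence with signal-to-noise for antibody binding to printed compounds.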 The note with it: higher = more signal.
Test [8] addresses Torsin-1A (Homo sapiens) (UniProt O14656). Kind of test: torsin A binders from cell lysate, primary screen, small-molecule microarray, wild-type, 635/667 nm (AID 1149). To be noted: COS7 hTOR1A-WT lysate, 635 nm fluorescence, higher = more signal.
For test [9] the target is unchanged. The experiment in a line: small-molecule binders of mutant TOR1A in lysate, primary screen, cell lysate, small-molecule microarray, COS7 lysate, 635/667 nm fluorescence (AID 1150).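 Note: score pools 667 nm emission and signal to noise measuring lysate protein binding.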 To be noted: COS7 hTOR1A mutant lysate, 635 nm fluorescence, higher = more signal.
Test [10] concerns Sonic hedgehog protein (Shh). Kind of test: small-molecule binders of Shh protein, primary screen, biochemical, small-molecule microarray, 635/667 nm fluorescence (AID 1151).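 Note: Shh protein binding to compounds spotted on small-molecule microarray slides; score combines spot fluorescence intensity with signal-to-noise across triplicate slides.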 To be noted: small-molecule microarray binding, 635 nm fluorescence; higher = more signal.

Activity calls are given as the source filed them. Unless noted, the rule behind the calls is not given here.

Chain of Torsin-1A (Homo sapiens) (O14656 whole entry, looked up): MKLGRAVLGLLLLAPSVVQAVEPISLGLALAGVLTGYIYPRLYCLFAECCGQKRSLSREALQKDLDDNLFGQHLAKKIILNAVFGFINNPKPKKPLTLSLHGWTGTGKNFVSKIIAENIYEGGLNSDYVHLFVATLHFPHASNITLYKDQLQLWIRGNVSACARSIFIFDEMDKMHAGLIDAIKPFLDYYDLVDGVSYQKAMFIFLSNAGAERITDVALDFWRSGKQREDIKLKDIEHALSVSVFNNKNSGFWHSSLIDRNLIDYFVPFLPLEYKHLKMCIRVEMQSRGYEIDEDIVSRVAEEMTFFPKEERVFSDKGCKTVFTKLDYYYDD
Chain of Streptavidin (Streptomyces avidinii) (P22629 whole entry, looked up): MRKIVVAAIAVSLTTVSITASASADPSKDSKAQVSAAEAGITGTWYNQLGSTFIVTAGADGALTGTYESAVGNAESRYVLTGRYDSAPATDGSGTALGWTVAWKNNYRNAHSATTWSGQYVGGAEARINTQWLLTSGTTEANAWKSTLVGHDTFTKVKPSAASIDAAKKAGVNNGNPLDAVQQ

On to `COC(=O)[C@@]1(Cc2ccc(OC)cc2)[C@H]2c3cc(C(=O)N4CCCC4)n(CCn4cc([N+](=O)[O-])nc4C)c3C[C@H]2CN1C(=O)c1ccccc1`, for which the composite z-score in test [1] is 1.94; in [6], 2.22; in [7], 1.84; in [8] it was -0.236; in [9] it was 1.75; in test [10], -0.455. The z-score in test [2] is -0.798 (inactive); in test [3], -0.245 (inactive); in test [4] it was 0.779 (inactive); in [5], 0.861 (inactive).

In the case of `COC(=O)[C@H](Cc1ccccc1)N1CC2=CCCC=C[C@@H]2[C@H]1[C@H](O)Cc1ccccc1`, the composite z-score is -0.0279 in [1]; 0.916 in [6]; -0.0332 in test [7]; -0.214 in [8]; -0.371 in [9]; 0.848 in [10]. In addition, the z-score in [2] was -1.02 (inactive); in test [3], 1.09 (inactive); in test [4], 2.4 (inactive); in test [5] it was 1.07 (inactive).

Turning to `C=CCNC(=O)[C@H]1[C@@H]2C(=O)O[C@@H](c3ccccc3)[C@@H](c3ccccc3)N2[C@@H](c2ccccc2OCCO)[C@]12C(=O)N(C(=O)OCCOC)c1ccc(C#Cc3ccc(OC)cc3)cc12`, the composite z-score in test [1] is 0.571; in test [6] it was 0.12; in test [7], -0.149; in test [8] it was 0.292; in test [9], 0.51; in test [10], 0.168. For the same compound, the z-score was -2.77 (inactive) in [2], -0.394 (inactive) in test [3], 1.12 (inactive) in test [4] and -0.261 (inactive) in test [5].

Consider `COCCOC(=O)N1C(=O)[C@@]2(c3cc(C#CC4(O)CCCCCC4)ccc31)[C@H](c1ccc(O)cc1)N1[C@H](c3ccccc3)[C@H](c3ccccc3)OC(=O)[C@H]1[C@@H]2C(=O)N1CCCCCCC1`, for which the composite z-score in test [1] was 0.357; in test [6] it was -0.215; in [7], -0.0631; in [8] it was 0.123; in test [9], 0.275; in test [10], 1.09. For the same compound, the z-score in test [2] was -0.844 (inactive); in [3] it was 0.887 (inactive); in test [4] it was 0.484 (inactive); in test [5] it was -0.125 (inactive).

`[N-]=[N+]=Nc1ccccc1[C@H]1OC(c2ccc(OCCCO)cc2)=N[C@@]1(Cc1ccccc1)C(=O)NCC(O)CO` (stereo not given in full): the composite z-score in [1] is 0.96; in test [6] it was 0.211; in [7] it was 0.121; in [8], 0.36; in test [9], 0.807; in [10] it was -1.32. In addition, the z-score was -2.87 (inactive) in test [2], -0.48 (inactive) in [3], -1.49 (inactive) in test [4] and -1.2 (inactive) in [5].

As to `C=C(CCCC)/C(=C/C[C@H](OC(=O)c1ccncc1)c1ccc(OCCO)cc1)c1cnc2ccccc2c1`, the composite z-score was 0.766 in [1]; 1.83 in test [6]; -0.0221 in test [7]; 1.03 in test [8]; 0.667 in test [9]; 1.4 in test [10]. Further, the z-score in [2] is -1.17 (inactive); in [3] it was 0.15 (inactive); in [4] it was 10.9 (active); in test [5], -0.574 (inactive).

`COC(=O)[C@@]1(Cc2ccccc2)[C@H]2c3cc(C(=O)N(C)C)n(CCO)c3C[C@H]2CN1C(=O)c1ccccc1`: the composite z-score in test [1] was 0.518; in [6] it was 2.16; in [7], 0.329; in test [8] it was -0.212; in test [9] it was 0.133; in test [10] it was -0.611. The z-score in test [2] was 0.254 (inactive); in test [3], 0.409 (inactive); in test [4], 0.583 (inactive); in [5], -0.609 (inactive).

For `COCCn1c(C(=O)N(C)C)cc2c1C[C@H]1CN(C(=O)c3ccccc3)[C@@](Cc3ccc(OC)cc3)(C(=O)OC)[C@@H]21`, the composite z-score in [1] is 0.198; in test [6], 0.572; in test [7], -0.0237; in test [8], 0.236; in [9], 1.11; in test [10], -0.472. The z-score in [2] was -1.27 (inactive); in [3], 0.491 (inactive); in [4], 0.776 (inactive); in [5], 0.0711 (inactive).

With `C=CCN1C(=O)[C@]2(O[C@H](CCn3cc([C@H](O)c4ccccc4)nn3)[C@@H]([Si](C)(C)c3ccc(OC)cc3)[C@@H]2C)c2cc(NC(=O)c3ccc(OC)cc3)ccc21`, the composite z-score in test [1] was 0.0292; in [6], -0.0759; in [7], 0.117; in [8], -0.68; in test [9] it was 0.0247; in test [10], 1.36. The z-score in test [2] is -3.84 (inactive); in test [3], -1.5 (inactive); in [4], 1.05 (inactive); in test [5], -1.54 (inactive).

Regarding `CN1C(=O)C2C=CC(C(O)c3ccc(-c4ccccc4)s3)N(NC(=O)OC(C)(C)C)C2C1=O` (stereo not given), the composite z-score in test [1] is -0.423; in test [6], 1.38; in [7], 0.0069; in test [8], -0.043; in test [9], 0.564; in test [10], 0.0221. Further, the z-score in test [2] is 0.531 (inactive); in [3], 0.146 (inactive); in test [4] it was 0.436 (inactive); in test [5], -0.0651 (inactive).

`C[C@]1(C(=O)O)c2ccccc2C(=O)N(Cc2cc(F)cc(C(F)(F)F)c2)[C@H]1c1ccc(CO)cc1`: the composite z-score in test [1] is -0.0056; in test [6], 0.0949; in [7], -0.152; in [8], -0.0875; in [9] it was 0.154; in test [10], 0.505. Also, the z-score in test [2] was -2.56 (inactive); in test [3] it was -2.17 (inactive); in test [4], -0.502 (inactive); in test [5], -0.172 (inactive).

Turning to `CCCCC(=C=CC[C@H](O)c1ccc(CO)o1)CCO`, the composite z-score in test [1] is 0.0119; in test [6], -0.144; in test [7] it was -0.128; in [8], 1.39; in test [9] it was 0.587; in [10], 1.69. In addition, the z-score is 0.0865 (inactive) in test [2], 0.0836 (inactive) in test [3], 0.96 (inactive) in test [4] and 1.56 (inactive) in [5].

For the compound `COCCCNC(=O)[C@@]1(Sc2ccc(C)cc2)CC(=O)N(Cc2ccccc2C(F)(F)F)[C@@H]1c1ccc(CO)cc1I`, the composite z-score in [1] is -0.249; in test [6], -0.503; in test [7], -0.111; in [8], -1.5; in test [9] it was -0.642; in [10], -1.02. The z-score in [2] is -0.818 (inactive); in test [3], 0.86 (inactive); in test [4] it was -0.0888 (inactive); in test [5] it was 0.421 (inactive).

Turning to `C=C(COC)C(=O)CC[C@H](OC(=O)c1cccnc1)c1ccc(OCCO)cc1`, the composite z-score in test [1] was determined as 0.965; in [6] it was 0.257; in test [7], 0.103; in test [8] it was 0.613; in test [9], 1.43; in test [10], 2.4. For the same compound, the z-score in test [2] is -2.1 (inactive); in test [3], 0.385 (inactive); in [4] it was 1.54 (inactive); in [5] it was 0.755 (inactive).
